# Hits are enriched below; roughly 10% of the tested compounds scored in any of these assays.
# G9a inh: inhibitors of human histone lysine methyltransferase G9a. G9a H3K9 monomethylation, AlphaScreen, 2 h. Q96KQ7. hit rate 8.8% among 350,000. Potency, µM (titrated, usually from 102 µM), without a hit: top-dose activity, negative = inhibition, most hits filed as inhibitors; also: % is scaled to controls: 0 for no effect and ±100 for the full control effect; nearly all actives have a fitted effect of over 75% in size
# Target sequence (Q96KQ7 913-1193 limits assumed): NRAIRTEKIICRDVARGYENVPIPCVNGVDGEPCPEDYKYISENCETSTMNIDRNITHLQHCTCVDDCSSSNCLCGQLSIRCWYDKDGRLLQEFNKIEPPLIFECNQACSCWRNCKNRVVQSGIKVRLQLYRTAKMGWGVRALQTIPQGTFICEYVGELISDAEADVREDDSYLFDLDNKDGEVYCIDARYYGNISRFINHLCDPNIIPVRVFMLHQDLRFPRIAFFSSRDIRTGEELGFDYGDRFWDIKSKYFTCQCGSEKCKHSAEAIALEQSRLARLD
#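 Compounds were preincubated with 20 nM G9a for 15 min, after which biotinylated H3K9 peptide (500 nM) and SAM (20 uM) started a 2 h room-temperature reaction. Monomethylated product was quantified by antibody-based AlphaScreen chemiluminescence.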
# HP1b binding inh: inhibitors of HP1-beta chromodomain binding to methylated histone tails | Potency, µM (top dose mostly 114 µM), for inactives: at the top dose activity change, negative = inhibition, hits mostly inhibitors | AlphaScreen HP1-beta / biotin-H3K9me3 peptide binding | AID 540317 | hit rate 0.56% among 390,000; also: nearly all actives have a fitted effect of over 70% in size
# Target sequence (P83916 whole entry, looked up): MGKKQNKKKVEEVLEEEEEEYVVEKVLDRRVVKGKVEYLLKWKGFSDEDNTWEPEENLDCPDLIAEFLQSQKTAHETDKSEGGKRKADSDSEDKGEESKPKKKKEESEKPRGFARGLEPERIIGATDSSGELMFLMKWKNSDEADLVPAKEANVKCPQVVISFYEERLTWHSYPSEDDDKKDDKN
#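 HP1-beta protein (50 nM final) preincubated 30 min at room temperature with biotinylated H3(1-18)K9me3 peptide (50 nM) in PBS pH 7.4, 0.01% Tween-20, then compound added for 30 min. AlphaScreen streptavidin donor/nickel chelate acceptor beads (10 ug/mL final), 30 min dark, luminescence read.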
# BAZ2B block: BAZ2B (human) inhibition; Q9UIF8; AlphaScreen BAZ2B-H3K14Ac peptide displacement; Potency, µM (doses to about 114 µM), for inactives: top-dose activity change, negative = inhibition, hits mostly inhibitors; hit rate 4.4% among 360,000; AID 504333; also: % is scaled to controls: 0 for no effect and ±100 for the full control effect; nearly all actives have a fitted effect of over 60% in size
#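 BAZ2B 50 nM plus b-H3(5-23)K14Ac 50 nM, PBS pH 7.4/0.01% Tween-20, 30 min RT; compound added (max 110 uM), 30 min RT; streptavidin donor/Ni-chelate acceptor beads 10 ug/mL final, 20 min dark; AlphaScreen read.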
# GLS inhibitor: blocks human kidney-isoform glutaminase activity; O94925; GLS enzymatic activity, qHTS titration; Potency, µM (series often up to 45.5 µM), without a hit: at the highest dose activity change, negative = inhibition, hits mostly inhibitors; hit rate 0.21% among 410,000; AID 624170; also: % is scaled to controls: 0 for no effect and ±100 for the full control effect
#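 hKGA in 45 mM KH2PO4 (pH 8.2), 0.02% Tween-20 with compound, then 1mM L-Glutamine (stock as added) plus glutamate oxidase/HRP/Amplex red coupling mix. Fluorescence read initially and after 30 min at RT; signal change reflects glutamate formation.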
# JMJD2A Tudor: JMJD2A Tudor domain (human) inhibition; O75164; AlphaScreen JMJD2A-Tudor / H3K4me3 peptide binding; AID 504339; hit rate 4.4% among 390,000; Potency, µM (titrated, usually from 114 µM), inactives show top-dose activity change, negative = inhibition, hits mostly inhibitors; also: % is scaled to controls: 0 for no effect and ±100 for the full control effect; nearly all actives have a fitted effect of over 50% in size
# The depositor's hits bear a star; u = inconclusive; x = no result given; [ ] = another dose, or the depositor's remark. Calls follow the shape of the dose curve; as a rule, active = well fitted curve in the direction sought with a large enough effect; inconclusive = small, poorly fitted or top-dose-only effect, or another doubt; inactive = no such curve, though single readings can be large; an effect the other way counts as inactive or inconclusive. Potency is read from the fitted curve at half-maximal effect.
SMILES,G9a inh,HP1b binding inh,BAZ2B block,GLS inhibitor,JMJD2A Tudor
CCOC(=O)N1CC=C2C(C#N)=C(N)C(C#N)(C#N)[C@H](c3ccsc3)[C@H]2C1,45µM*,41%,-4%,-3%,-4%
COc1ccc(N2CCCC2)c(NC(=O)c2ccc([N+](=O)[O-])o2)c1,u,35µM*,14µM*,13µM*,28µM*
FC(F)(F)c1ccc(/C=N/n2c(COc3ccccc3)n[nH]c2=S)cc1,-5%[2.33 µM],-16%,u,6%,u
CN1CCN(c2ccc(NC(=O)c3ccc(-c4ccc(Br)cc4)o3)cc2)CC1,32µM*,u,25µM*,0%,35µM*
COc1ccc(OC)c(NC(=O)c2csnn2)c1,14µM*,-12%,u,-5%,u
O=c1c2ccccc2cnn1Cc1n[nH]c(=S)n1-c1ccccc1Cl,4.5µM*,40%,-29%,5%,32µM*
CCOc1cc(/C=C2\C(=N)N3N=C(S(=O)(=O)CC)SC3=NC2=O)ccc1OC(=O)c1ccco1,45µM*,28%,u,2%,-5%
CCN(Cc1ccccc1)S(=O)(=O)c1ccc(C(=O)N(CCCN(C)C)c2nc3c(C)c(C)ccc3s2)cc1,35µM*,-11%,10µM*,6%,u
O=C(Cn1nc2ccccc2n1)N/N=C/c1cc(Cl)cc([N+](=O)[O-])c1O,40µM*,-19%,20µM*,0%,50µM*
Cc1ccc(S(=O)(=O)C=CS(=O)(=O)c2ccc(C)cc2)cc1,x,x,x,-17%,x
Cc1ccc(C)n1NC(=O)c1ccc(Cl)cc1,-30%[59 µM],24%,-2%,27%,-7%
Cc1ccc2nc(-c3ccc(N=Nc4cc(S(=O)(=O)O)c5ccccc5c4O)cc3)sc2c1S(=O)(=O)O,x,14µM*,x,x,18µM*
NS(=O)(=O)c1ccc(N/N=C/C=C/c2ccccc2[N+](=O)[O-])cc1,32µM*,u,u,u,u
N#Cc1ccc(NS(=O)(=O)c2ccc3c(c2)CCC(=O)N3)cc1,x,x,x,x,79µM*
COc1cccc(OC)c1C(=O)Nc1nc(-c2ccccc2)cs1,-5%,36%,-10%,-13%,-20%
O=C(Cc1ccccc1)N/N=C/c1ccccn1,x,22%,x,2%,-17%
CCCOC(=O)c1c(-c2ccc(C)cc2C)csc1NC(=O)C1C2CCC(O2)C1C(=O)O (stereo unspecified),13µM*,u,-6%,7%,71µM*
Nc1nnc(N)c2ccccc12,-4%,6%,-2%,-5%,-19%
CS(=O)(=O)N1CCN(c2ccccc2NC(=O)c2ccc(-c3ccc(Cl)cc3Cl)o2)CC1,-50%[12.7 µM],24%,40%,8%,-19%
O=C(O)c1cccc(S(=O)(=O)Nc2ccc(N3CCCCC3)cc2)c1,x,10%,x,-17%,-21%
Cc1ccc(Nc2c(-c3ccc(N4CCOCC4)cc3)nc3ccc(Cl)cn23)cc1,-23%[59 µM],27%,x,0%,-15%
CN(C)c1cc(Cl)c2nonc2c1N,40µM*,u,50µM*,0%,u
O=S(=O)(c1ccccc1)c1nc(-c2ccccc2)oc1N1CCN(c2cccc(Cl)c2)CC1,-22%[59 µM],-5%,-33%,-12%,-28%
CC(=O)NC(CC(=O)Nc1nc(-c2ccc(N(C)S(C)(=O)=O)cc2)cs1)c1ccccc1 (stereo unspecified),u,7%,-4%,0%,-14%
CCN(CC)C(=O)c1sc(NC(=O)c2cc(-c3ccc(C)s3)nc3ccccc23)c(C(=O)OC)c1C,40µM*,-11%,1%,-4%,4%
SMILES,G9a inh,HP1b binding inh,BAZ2B block,GLS inhibitor,JMJD2A Tudor
CCOC(=O)c1[nH]c2ccccc2c1NC(=O)CN(C)C,u,28%,-29%,20%,4%
N#Cc1c(NC(=S)NC(=O)c2ccccc2)sc2c1CCCC2,8.9µM*,8%,5%,12%,u
CCOC(=O)C1CCCCN1Cc1ccc(OC)c(OC)c1 (stereo unspecified),32µM*,u,56µM*,12%,20µM*
COc1cc(C(=O)Nc2ccc(C#N)cc2)c([N+](=O)[O-])cc1OC,-50%,19%,-1%,-5%,-24%
O=c1cc(-c2ccccc2)[nH]n1-c1ccc([N+](=O)[O-])cc1,u,u,45µM*,14%,35µM*
O=c1cc(CO)oc(CN2CCN(c3cccc(C(F)(F)F)c3)CC2)c1O,u,24%,u,25%,-16%
Cc1ccc(NC(=O)C2CCCN(C(=O)c3ccc(Cl)cc3)C2)cc1C (stereo unspecified),19%,32%,-14%,-10%,-7%
CCOc1ccc(NC(=O)CN(C)C(=O)c2ccc(N3CCCC3)c([N+](=O)[O-])c2)cc1OCC,-2%[2.33 µM],-17%,u,-9%,-34%
COc1ccc(C(=O)CSc2nncn2C)cc1,u,23%,3%,11%,-6%
COc1ccc(-c2nn(-c3ccccc3)cc2/C=N/NC(=O)c2cccc(S(=O)(=O)Nc3ccccc3Cl)c2)cc1,-7%[59 µM],31%,3%,0%,-22%
COc1ccc(N(C(C)=O)S(=O)(=O)c2cc(OC)ccc2OC)cc1,-7%[12.7 µM],21%,-3%,-1%,-12%
CN(C)c1ccc(/C=N/NC(=S)NCc2ccccc2)cc1,u,50µM*,u,42%,13µM*
CCn1c(SCC(=O)N2CCCC2)nc2c(c1=O)SC(C)C2 (stereo unspecified),4%,41%,-3%,0%,-1%
CCc1ccc(/C=C2/Sc3ccccc3N(CC(=O)NCCCN3CCOCC3)C2=O)cc1,-12%,-9%[57 µM],35µM*,-1%,u
CCOCCn1c(SC)nc2c1c(=O)[nH]c(=O)n2C,u,u,13%,0%,89µM*
CCOc1cc(C2Nc3ccccc3-c3nnc(SCc4ccccc4)nc3O2)ccc1OC (stereo unspecified),-44%[59 µM],1%,-13%,12%,-23%
Nc1nonc1-n1nnc(C(=O)N/N=C/c2ccc(OCc3ccccc3F)cc2)c1CN1CCCCC1,-10%,11%[57 µM],-7%,10%,-6%
CCc1ccc(S(=O)(=O)Nc2ccc(O)c3c(=O)cc(-c4ccccc4Cl)oc23)cc1,u,20%,-22%,28%,u
COc1cc(C(=O)NCc2nnc(SCC(=O)c3ccccc3)o2)cc(OC)c1OC,40µM*,28%,-10%,24%,12%
Cc1nc(SCC(=O)O)c(C#N)c2c1CCCC2,50µM*,12%,79µM*,u,u
C=CCc1cccc2cc(C(=O)N3CCN(C(=O)c4ccccc4)CC3)c(=O)oc12,14µM*,27%,u,-5%,-15%
COC(=O)Nc1sc2c(c1C(=O)NCc1ccco1)CCC2,-24%[59 µM],-3%,u,26%,56µM*
CC(C)CCOc1ccc(C(=O)CCNC(C)C(=O)O)cc1 (stereo unspecified),5.6µM*,x,-2%,x,x

# Bioassay records as filed in PubChem.
